Experimental data from PubChem BioAssay AID1159580 (chemical genetic matrix, 2015).
“And” between values parts separate entries of the source, which are not always exact repeats. Equal entries are not always repeated. About 2,000 (36%) of roughly 5,500 compounds were called active. Not shown: some 18% with an inconclusive outcome. No stated cut-off is given here; in the data, active means normalized growth mostly below about 0.91 (no sharp cut-off); inconclusive means no clear call, values can overlap the other calls; inactive means mostly above about 0.92. Some of the results follow.

Assay: chemical genetic growth profiling, strain panel (AID 1159580);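 further: tested at 20 µM; growth read once vehicle control cultures reached saturation at 30 °C; 1 = growth at the plate median or of vehicle wells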
Conditions: S. cerevisiae deletion strains, growth OD

Measured: normalized growth

CCn1cc(C(=O)O)c(=O)c2cc(F)c(N3CCNCC3)cc21
inactive: locus YAL013W, strain DEP1, stronger effect = lower value 1 | locus YAL021C, strain ccr4, stronger effect = lower value 0.967 | locus YAL026C, strain drs2, stronger effect = lower value 0.978 | locus YAL030W, strain snc1, stronger effect = lower value 0.988 | locus YBL061C, strain skt5, stronger effect = lower value 0.991 | locus YBR009C, strain hhf1, stronger effect = lower value 0.983 | locus YBR021W, strain FUR4, stronger effect = lower value 0.905 | locus YBR023C, strain chs3, stronger effect = lower value 0.989 | locus YBR171W, strain sec66, stronger effect = lower value 0.988 | locus YBR229C, strain ROT2, stronger effect = lower value 1.01 | locus YBR231C, strain swc5, stronger effect = lower value 0.986 | locus YBR279W, strain paf1, stronger effect = lower value 0.978 | locus YCL011C, strain gbp2, stronger effect = lower value 0.983 | locus YCL016C, strain dcc1, stronger effect = lower value 0.998 | locus YCL029C, strain bik1, stronger effect = lower value 1 | locus YCL061C, strain MRC1, stronger effect = lower value 0.989 | locus YCL069W, strain vba3, stronger effect = lower value 0.966 | locus YCR088W, strain abp1, stronger effect = lower value 0.992 | locus YDL005C, strain med2, stronger effect = lower value 0.973 | locus YDL035C, strain GPR1, stronger effect = lower value 1 | locus YDL040C, strain nat1, stronger effect = lower value 0.99 | locus YDL074C, strain BRE1, stronger effect = lower value 1.02 | locus YDL101C, strain DUN1, stronger effect = lower value 1 | locus YDL134C, strain PPH21, stronger effect = lower value 0.994 | locus YDL185W, strain tfp1, stronger effect = lower value 0.998 | locus YDL192W, strain arf1, stronger effect = lower value 0.995 | locus YDR001C, strain nth1, stronger effect = lower value 0.98 | locus YDR069C, strain doa4, stronger effect = lower value 0.964 | locus YDR101C, strain arx1, stronger effect = lower value 0.972 | locus YDR137W, strain rgp1, stronger effect = lower value 0.97 | locus YDR159W, strain sac3, stronger effect = lower value 0.948 | locus YDR162C, strain NBP2, stronger effect = lower value 0.997 | locus YDR195W, strain ref2 0.962 | locus YDR297W, strain sur2, stronger effect = lower value 0.992 | locus YDR318W, strain mcm21, stronger effect = lower value 0.995 | locus YDR334W, strain swr1, stronger effect = lower value 0.981 | locus YDR335W, strain msn5, stronger effect = lower value 0.928 | locus YDR388W, stronger effect = lower value 1 | locus YDR392W, strain spt3, stronger effect = lower value 0.873 | locus YDR502C, strain sam2, stronger effect = lower value 1.01 | locus YEL003W, strain gim4, stronger effect = lower value 0.984 | locus YEL037C, strain rad23, stronger effect = lower value 0.976 | locus YEL061C, strain CIN8 (second series), stronger effect = lower value 0.97 | locus YEL061C, strain CIN8, stronger effect = lower value 1.01 | locus YER015W, strain faa2, stronger effect = lower value 0.987 | locus YER016W, strain bim1, stronger effect = lower value 0.986 | locus YER110C, stronger effect = lower value 0.996 | locus YER111C, strain swi4, stronger effect = lower value 0.975 | locus YER155C, strain BEM2 (second series), stronger effect = lower value 0.95 | locus YER155C, strain BEM2, stronger effect = lower value 1.01 | locus YER167W, strain BCK2, stronger effect = lower value 1 | locus YFR010W, strain ubp6, stronger effect = lower value 0.972 | locus YGL078C, strain dbp3, stronger effect = lower value 0.998 | locus YGL086W, strain mad1, stronger effect = lower value 0.992 | locus YGL167C, strain pmr1, stronger effect = lower value 0.985 | locus YGL173C, strain kem1, stronger effect = lower value 0.98 | locus YGL227W, strain vid30, stronger effect = lower value 0.979 | locus YGL240W, strain doc1, stronger effect = lower value 0.973 | locus YGL248W, strain PDE1, stronger effect = lower value 1 | locus YGL253W, strain hxk2, stronger effect = lower value 0.995 | locus YGR078C, strain PAC10, stronger effect = lower value 1 | locus YGR135W, strain pre9, stronger effect = lower value 0.988 | locus YGR229C, strain SMI1, stronger effect = lower value 1.02 | locus YGR252W, strain gcn5, stronger effect = lower value 0.912 | locus YHR013C, strain ard1, stronger effect = lower value 0.928 | locus YHR027C, strain rpn1, stronger effect = lower value 0.987 | locus YHR030C, strain SLT2, stronger effect = lower value 0.999 and 0.974 | locus YHR079C, strain IRE1 (second series), stronger effect = lower value 0.995 | locus YHR079C, strain IRE1, stronger effect = lower value 0.974 | locus YHR094C, strain hxt1, stronger effect = lower value 0.998 | locus YHR129C, strain ARP1, stronger effect = lower value 1 | locus YHR142W, strain chs7, stronger effect = lower value 0.971 | locus YHR200W, strain rpn10, stronger effect = lower value 0.998 | locus YIL066C, strain RNR3, stronger effect = lower value 1.01 | locus YIL073C, strain SPO22, stronger effect = lower value 1 | locus YIL125W, strain kgd1, stronger effect = lower value 1 | locus YIR030C, strain dcg1, stronger effect = lower value 0.999 | locus YJL092W, strain hpr5, stronger effect = lower value 0.982 | locus YJL095W, strain BCK1 (second series), stronger effect = lower value 0.993 | locus YJL095W, strain BCK1, stronger effect = lower value 0.991 and 0.996 | locus YJL115W, strain asf1, stronger effect = lower value 0.976 | locus YJL129C, strain trk1, stronger effect = lower value 0.929 | locus YJL134W, strain LCB3, stronger effect = lower value 1 | locus YJL154C, strain vps35, stronger effect = lower value 0.974 | locus YJL164C, strain tpk1, stronger effect = lower value 0.988 | locus YJL166W, strain qcr8, stronger effect = lower value 1 | locus YJL168C, strain set2, stronger effect = lower value 1 | locus YJL187C, strain SWE1 (second series), stronger effect = lower value 1.01 | locus YJL187C, strain SWE1, stronger effect = lower value 0.985
